In the library only some 8.7% were active in any assay of this set; here they are far more common.
HP1b chromo inh – HP1-beta chromodomain-methylated histone interaction inhibition | P83916 | AlphaScreen HP1-beta / biotin-H3K9me3 peptide binding | Potency, µM (series often up to 114 µM), for the others: top-dose activity change, negative = inhibition, usual class: inhibitors | 390,000 tested, 0.56% active | AID 540317; also: nearly all actives have a fitted effect of over 70% in size
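HP1-beta protein (50 nM final) preincubated 30 min at room temperature with biotinylated H3(1-18)K9me3 peptide (50 nM) in PBS pH 7.4, 0.01% Tween-20, then compound added for 30 min. AlphaScreen streptavidin donor/nickel chelate acceptor beads (10 ug/mL final), 30 min dark, luminescence read.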
JMJD2A Tudor – blocks the human JMJD2A Tudor domain; O75164; AlphaScreen JMJD2A-Tudor / H3K4me3 peptide binding; Potency, µM (titrated, usually from 114 µM), for inactives: at the highest dose activity change, negative = inhibition, hits mostly inhibitors; 390,000 tested, 4.4% active; also: % is scaled to controls: 0 for no effect and ±100 for the full control effect; nearly all actives have a fitted effect of over 50% in size
BAZ2B inh – BAZ2B (human) inhibition; Q9UIF8; AlphaScreen BAZ2B-H3K14Ac peptide displacement; Potency, µM (doses to about 114 µM), for the others: at the highest dose activity change, negative = inhibition, hits mostly inhibitors; 360,000 tested, 4.4% active; AID 504333; also: % is scaled to controls: 0 for no effect and ±100 for the full control effect; nearly all actives have a fitted effect of over 60% in size
Target sequence (Q9UIF8 whole entry, looked up): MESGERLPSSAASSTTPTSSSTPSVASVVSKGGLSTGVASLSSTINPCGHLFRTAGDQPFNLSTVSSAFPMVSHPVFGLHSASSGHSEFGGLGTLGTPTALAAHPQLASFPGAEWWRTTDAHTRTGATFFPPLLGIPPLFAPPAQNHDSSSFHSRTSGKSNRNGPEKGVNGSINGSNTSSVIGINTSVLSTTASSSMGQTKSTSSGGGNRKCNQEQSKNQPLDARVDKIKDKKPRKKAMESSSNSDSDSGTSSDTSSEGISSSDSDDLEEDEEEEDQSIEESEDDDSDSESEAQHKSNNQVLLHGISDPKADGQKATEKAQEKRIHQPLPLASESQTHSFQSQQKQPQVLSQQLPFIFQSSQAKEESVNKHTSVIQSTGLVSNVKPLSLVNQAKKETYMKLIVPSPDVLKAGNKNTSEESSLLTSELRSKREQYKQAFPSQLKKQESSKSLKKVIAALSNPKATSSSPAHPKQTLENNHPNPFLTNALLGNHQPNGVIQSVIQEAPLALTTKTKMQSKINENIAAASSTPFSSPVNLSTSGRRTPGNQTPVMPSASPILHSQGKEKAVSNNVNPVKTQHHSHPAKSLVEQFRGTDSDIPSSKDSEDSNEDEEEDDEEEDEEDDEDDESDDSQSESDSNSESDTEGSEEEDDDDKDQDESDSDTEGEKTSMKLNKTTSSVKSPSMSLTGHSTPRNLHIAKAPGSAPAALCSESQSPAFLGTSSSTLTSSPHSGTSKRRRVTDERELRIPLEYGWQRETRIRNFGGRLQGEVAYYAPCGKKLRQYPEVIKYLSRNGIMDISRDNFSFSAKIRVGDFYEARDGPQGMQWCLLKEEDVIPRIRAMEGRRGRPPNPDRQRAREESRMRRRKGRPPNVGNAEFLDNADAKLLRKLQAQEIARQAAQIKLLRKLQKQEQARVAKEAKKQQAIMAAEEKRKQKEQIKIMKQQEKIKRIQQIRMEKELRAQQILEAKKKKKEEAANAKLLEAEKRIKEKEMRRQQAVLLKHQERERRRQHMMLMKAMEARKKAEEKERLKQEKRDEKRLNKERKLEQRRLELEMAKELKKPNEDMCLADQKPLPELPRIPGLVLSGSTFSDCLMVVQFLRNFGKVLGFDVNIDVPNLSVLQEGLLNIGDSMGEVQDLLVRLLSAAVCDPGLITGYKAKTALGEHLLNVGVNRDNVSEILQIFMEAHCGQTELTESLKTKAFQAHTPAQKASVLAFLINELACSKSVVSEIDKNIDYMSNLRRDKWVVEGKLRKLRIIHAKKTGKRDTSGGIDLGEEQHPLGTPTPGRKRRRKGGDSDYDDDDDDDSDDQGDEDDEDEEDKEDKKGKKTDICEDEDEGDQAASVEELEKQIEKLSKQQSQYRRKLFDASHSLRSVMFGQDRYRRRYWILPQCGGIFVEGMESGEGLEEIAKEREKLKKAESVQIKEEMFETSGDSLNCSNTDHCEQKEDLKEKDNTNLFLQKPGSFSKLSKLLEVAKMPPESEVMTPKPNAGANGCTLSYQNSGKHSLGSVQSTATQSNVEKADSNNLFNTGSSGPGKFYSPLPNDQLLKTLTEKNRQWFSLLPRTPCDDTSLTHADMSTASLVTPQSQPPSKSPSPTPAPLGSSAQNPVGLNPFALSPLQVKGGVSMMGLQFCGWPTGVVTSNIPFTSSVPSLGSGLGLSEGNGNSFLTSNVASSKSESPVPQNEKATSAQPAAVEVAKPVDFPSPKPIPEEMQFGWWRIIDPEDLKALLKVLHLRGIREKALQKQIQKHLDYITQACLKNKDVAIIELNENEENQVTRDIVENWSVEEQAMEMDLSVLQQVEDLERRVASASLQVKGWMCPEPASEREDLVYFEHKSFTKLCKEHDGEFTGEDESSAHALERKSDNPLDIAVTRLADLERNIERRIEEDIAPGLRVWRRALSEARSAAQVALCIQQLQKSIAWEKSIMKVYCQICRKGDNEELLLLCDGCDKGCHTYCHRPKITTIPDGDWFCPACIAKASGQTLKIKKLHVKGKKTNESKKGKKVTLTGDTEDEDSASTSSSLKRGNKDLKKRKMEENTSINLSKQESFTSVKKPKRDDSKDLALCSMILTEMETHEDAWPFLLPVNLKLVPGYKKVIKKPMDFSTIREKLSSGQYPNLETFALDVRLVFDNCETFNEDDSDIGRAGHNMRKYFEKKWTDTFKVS
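BAZ2B (50 nM) with biotin-H3(5-23)K14Ac peptide (50 nM) in PBS pH 7.4, 0.01% Tween-20, preformed 30 min, then compound 30 min at room temperature; top concentration 110uM. AlphaScreen streptavidin donor/nickel chelate acceptor beads (10 ug/mL final), 20 min dark, signal read.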
G9a inh – G9a (human) methyltransferase inhibition | Potency, µM (highest dose often 102 µM), without a hit: at the top dose activity, negative = inhibition, usual class: inhibitors | G9a H3K9 monomethylation, AlphaScreen, 2 h | AID 504332 | 350,000 tested, 8.8% active; also: % is scaled to controls: 0 for no effect and ±100 for the full control effect; nearly all actives have a fitted effect of over 75% in size
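AlphaScreen read-out: biotin-H3K9 peptide (500 nM) methylation by 20 nM enzyme with 20 uM SAM, 2 h at room temperature after 15 min compound preincubation; anti-monomethyl H3K9 antibody plus donor/acceptor beads, 10 min dark.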
ALOX12 inh – blocks human arachidonate 12S-lipoxygenase. P18054. purified 12hLO, xylenol orange hydroperoxide absorbance. Potency, µM (doses to about 108 µM), for inactives: at the highest dose activity change, negative = inhibition, usual class: inhibitors. 580,000 tested, 1.1% active; also: % is scaled to controls: 0 for no effect and ±100 for the full control effect
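Purified human 12hLO (150 nM final) in 25 mM Hepes, 0.01% Triton X-100, pH 7.0 was preincubated 15 min at room temperature with compound. Then 40 uM arachidonic acid was added, 30 min. Hydroperoxide was read by Fe-XO absorbance ratio 573/405 nm.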
Sfp inh – blocks B. subtilis Sfp PPTase activity. Q9F4F7. Biochemical Sfp PPTase activity, qHTS. Potency, µM, without a hit: largest response in the series, negative = inhibition, hits mostly inhibitors. 310,000 tested, 3.5% active. AID 1490;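 also: the enzyme is Sfp with the accession as filed and its product quenches rhodamine fluorescence; 0% = enzyme reaction without inhibitor and -100% = no enzyme wells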
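Compounds were incubated with enzyme (final 15 nM) for 15 min at room temperature before substrate addition started the reaction. Fluorescence at 525 nm excitation, 598 nm emission was recorded immediately and after 30 minutes.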
An asterisk follows results filed as active; ? = inconclusive; · = no result shown; ! = repeats disagree; [ ] = another dose, or the depositor's remark. Calls follow the shape of the dose curve; as a rule, active = well fitted curve in the direction sought with a large enough effect; inconclusive = small, poorly fitted or top-dose-only effect, or another doubt; inactive = no such curve, though single readings can be large; an effect the other way counts as inactive or inconclusive. Potency is read from the fitted curve at half-maximal effect.

SMILES | HP1b chromo inh | JMJD2A Tudor | BAZ2B inh | G9a inh | ALOX12 inh | Sfp inh
Cc1ccc(NC(=O)CC2Oc3ccccc3NC2=O)c(C)c1 (centres undefined) | 41% | -10% | 6% | ? | 0% | -7%
O=C(COc1ccccc1)N1CC[C@H](c2nnc(-c3ccccc3)o2)C1 | · | · | · | · | 19%[176 µM] | ·
O=C(O)C[C@@H]1CCN(C(=O)C2CC2)C[C@@H]1CCN1CCC(n2c(=O)[nH]c3ccccc32)CC1 | · | · | · | · | 22% | ·
Nc1ccc(Oc2ccccc2-c2ccccc2)cc1 | ? | 50µM* | · | · | ? | ·
COC(=O)c1ccc(CSC2=NC[C@@H]3[C@@H]4C(=O)N(Cc5ccccc5)C(=O)[C@@H]4[C@](Cc4ccccc4)(C(=O)OC)N23)cc1 | -4% | 79µM* | · | · | -26% | ·
COc1ccc(/C(C)=N/NC(=S)NCCc2ccccc2)cc1 | -13% | ? | 25µM* | -40% | 0% | 10%
CCc1c(C)[nH]c2c1C(=O)C(CN1CCOCC1)CC2 (centres undefined) | 5% | -28% | · | 19µM*! | -5% | ·
COc1ccc(Br)cc1C1CC(=O)N2CN(Cc3ccccc3)CSC2=C1C#N (centres undefined) | -14% | ? | -36% | 1.4µM* | ? | 2.2µM*
COc1ccccc1C(=O)NC(CCSC)C(=O)Nc1ccc(C)c(S(=O)(=O)N2CCOCC2)c1 (centres undefined) | 11% | -33% | · | · | 47% | ·
COc1ccc(-c2csc(NC(=O)CC(NC(C)=O)c3ccccc3)n2)cc1OC (centres undefined) | 26% | -21% | 79µM* | 25µM* | -1% | 27%
Cc1c(C(=O)NCc2ccc(Cl)cc2)sc2nc3n(c(=O)c12)CCCC3 | 115% | 9% | -23% | 11µM* | -20% | ·
O=C(/C=C/c1ccco1)Nc1ccc(F)cc1 | ? | ? | ? | -24%[12.7 µM] | 7% | ·
C/C(CC1(O)C(=O)Nc2ccccc21)=N\O (centres undefined) | 19% | -11% | -13% | -3%[59 µM] | 7% | 16%
CS(=O)(=O)C1=NN2C(=N)/C(=C\c3ccc(OC(=O)c4ccco4)cc3)C(=O)N=C2S1 | 26% | -11% | 50µM* | 45µM* | -25% | -22%
O=C(N/N=C/c1ccc([N+](=O)[O-])o1)c1cc2ccccc2o1 | 3%[57 µM] | -35% | -36% | 50µM* | -22% | 7%
COc1ccccc1Nc1nc(NCCCN(C)C)nc(N)c1[N+](=O)[O-] | -15% | ? | ? | 50µM* | -13% | -27%
O=C(NC1CC1)C1CCc2nnc(-c3cccc(C(F)(F)F)c3)n21 (centres undefined) | · | · | · | · | -7%[6.33 µM] | ·
O=[N+]([O-])c1ccc(O)c(C=Nc2ccc3c(c2)OCO3)c1 | 17% | -9% | -11% | · | -11% | -7%
Cc1cc(C)c2c(N)c3ccccc3nc2n1 | 32% | 2% | 2% | 50µM* | 0% | 6%
Cc1ccc(C)c(-c2csc(Nc3ncccn3)n2)c1 | 55% | -1% | -10% | 68%[2.33 µM] | ? | 8%
O=C(CSc1nnc(-c2ccc(C(F)(F)F)cn2)o1)Nc1ccccc1Cl | 50% | 20µM* | 18µM* | 25% | 6% | 71µM*
CCCNc1nc2ccccc2c(=O)[nH]1 | 2% | -2% | 4% | 8% | -6% | 18%
Cc1ccc(C)c(OCCCC(=O)N2CCOCC2)c1 | 4% | ? | 1% | 45µM* | -17% | -9%
Cc1cccc(Nc2nc(N)c([N+](=O)[O-])c(N3CC(C)CC(C)C3)n2)c1 (centres undefined) | ? | ? | ? | ? | -14% | -1%
O=C(CN1CCCC1)NCCCc1ccccc1 | · | · | · | · | 3% | ·
SMILES | HP1b chromo inh | JMJD2A Tudor | BAZ2B inh | G9a inh | ALOX12 inh | Sfp inh
Cc1cc(C)cc(N(C(=O)CNS(=O)(=O)c2ccccc2)C(C(=O)NCc2ccccc2)c2ccc(C)o2)c1 (centres undefined) | 12% | -14% | -33% | ? | -15% | 7%
CN(C)c1ccc(C=Nc2ccccc2)cc1 | 13% | -10% | 50%[57.1 µM] | 23%[59 µM] | 16% | 14%
CN(C)C(=O)CN1CCCN(Cc2nc3ccccc3o2)CC1 | · | · | · | · | -2% | ·
CNc1ccc(Br)cc(C(=O)/C=C/c2cccc(OC)c2)c1=O | ? | 45µM* | 45µM* | 7.9µM* | ? | 20µM*
COc1ccc(N2CCN(C(=O)COC(=O)Cc3ccc(F)cc3)CC2)cc1 | 12% | -28% | -38% | 45µM* | -3% | ·
CCOc1cc(C(=O)NC2CCN(c3cc(-c4ccccc4)[nH]n3)CC2)cc(OCC)c1OCC | · | · | · | · | 49% | ·
CCn1c(N)c(C(=O)Nc2ccccc2C(=O)OC)sc1=S | ? | -16%[11.4 µM] | ? | ? | ? | 35µM*
S=C1NC2=C(CCc3ccccc32)C(c2ccccc2Cl)N1 (centres undefined) | · | · | · | · | 8.9µM* | ·
CC/C(=N\NC(=S)Nc1cc(C)ccc1C)c1ccc(OC(F)F)cc1 | ? | ? | ? | 3.2µM* | 32µM* | ?
CCN(CC)C(=O)[C@H]1C[C@H](CC(=O)NC/C=C(\C)CCC=C(C)C)C(=O)N2CCc3c([nH]c4cc(-c5ccco5)ccc34)[C@]12C | ? | 32µM* | · | · | -46% | ·
COCCC(=O)N1CC(c2nnc(-c3ccc(C)cc3)o2)C2(CCOCC2)C1 (centres undefined) | · | · | · | · | 23% | ·
CCCN1C(=O)Cc2cc(C(=O)NCc3ccco3)ccc21 | · | · | · | · | 7% | ·
CCCN(CC(=O)Nc1ccccc1C)C(=O)c1ccc(N2CCCCC2)c([N+](=O)[O-])c1 | -14% | ? | ? | 50µM* | -26% | ·
Cc1ccc(NC(=O)CN2C(=O)NC3(CCCCC3)C2=O)c(C)c1 | · | · | · | · | -3% | ·
COc1cc(-c2cc(-c3ccccc3)nc(SCC(=O)O)c2C#N)cc(OC)c1OC | -18% | -8% | 0% | 50µM* | -6% | -18%
COc1ccc(N2CCN(c3oc(COc4ccccc4Cl)nc3C#N)CC2)cc1 | ? | ? | 7.9µM* | 10µM* | ? | -5%
COc1cc(OC)cc(C(=O)N2CCN(Cc3ccccc3C(F)(F)F)CC2)c1 | ? | 1.6µM* | 35µM* | 7.9µM* | ? | ?
Cc1ccc(O)c2ncccc12 | · | · | · | 30%[12.7 µM] | · | 19%
COc1ccc(Nc2c3c(nc4ccccc24)CCC3)c(OC)c1 | 14% | -13% | 0% | 1%[2.33 µM] | -2% | -3%
CCN(CC)C1CCOC2(CCN(C(=O)C(C)C)CC2)C1 (centres undefined) | · | · | · | · | 13% | ·
O=C(/C=C/c1ccco1)NCCc1ccc(F)cc1 | ? | -36% | 79µM* | 40µM* | ? | -13%
